Assay results: PubChem BioAssay (NCATS)
Results filed as inconclusive are left out. A call without a number means that no potency is given here. More than one record can exist for a structure, and the calls need not agree. Active and inactive are the calls of the source. Unless noted, calls come from the whole dose curve; as a rule, active = well fitted curve in the direction sought with a large enough effect; inconclusive = small, poorly fitted or top-dose-only effect, or another doubt; inactive = no such curve, though single readings can be large; an effect the other way counts as inactive or inconclusive.

Assays:
[1] = P-glycoprotein substrates identified in KB-3-1 adenocarcinoma cell line, qHTS therapeutic library screen (AID 1346986); note: nearly all actives have a fitted effect of over 60% in size;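 note: potency is the fitted concentration of half-maximal effect; potency is for cytotoxicity meaning loss of cell viability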
Summary of the method: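 Dose-response cytotoxicity, KB-3-1 vs P-gp-high KB-8-5-11, no colchicine in assay medium. Read: CellTiter-Glo at 72 h.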

[2] = qHTS to identify inhibitors of the type 1 interferon - major histocompatibility complex class I in skeletal muscle: primary screen against the NCATS Mechanism Interrogation Plate v5.0 (MIPE) Libary (AID 1347411); note: nearly all actives have a fitted effect of over 65% in size; note: potency is the fitted concentration of half-maximal effect
Summary of the method: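 HLA-B HiBit myoblasts, dexamethasone-free medium + 4 ng/ml IFN-b, 24 h compound, 11-pt 1:3 from 46 uM final. Readout: Nano-Glo HiBiT lytic luminescence after 10 min lysis, RT.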

[3] = Primary qHTS for inhibitors of nuclear receptor binding SET domain protein 2 (NSD2) in an isogenic RCH-ACV NSD2 p.E1099K mutant (9B) (AID 1645876); note: nearly all actives have a fitted effect of over 70% in size; note: potency is the fitted concentration of half-maximal effect
[4] = Primary qHTS for inhibitors of nuclear receptor binding SET domain protein 2 (NSD2) in an RCH-ACV wild type WT cells (2C) (AID 1645877); note: nearly all actives have a fitted effect of over 70% in size; note: potency is the fitted concentration of half-maximal effect
[5] = target: Glutathione peroxidase 1 (Homo sapiens) (UniProt P07203); experiment: Primary qHTS Assay for Inhibitors of Recombinant Selenoprotein Glutathione Peroxidase 1 (GPX1) (AID 1845191); note: nearly all actives have a fitted effect of over 65% in size
Chain of Glutathione peroxidase 1 (Homo sapiens) (P07203 whole entry, looked up): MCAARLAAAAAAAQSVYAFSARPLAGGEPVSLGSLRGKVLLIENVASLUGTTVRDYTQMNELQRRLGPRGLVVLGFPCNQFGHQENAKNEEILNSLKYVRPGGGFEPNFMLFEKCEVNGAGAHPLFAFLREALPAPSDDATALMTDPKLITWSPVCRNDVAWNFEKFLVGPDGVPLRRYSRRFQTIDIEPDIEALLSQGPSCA
Summary of the method: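 NADPH consumption tracked by fluorescence at 340/450 nm between t=0 and t=15 min, room temperature. Final mix: 10 nM GPX1, 100 nM glutathione reductase, 1 mM GSH, 0.5 mM NADPH, 0.5 mM cumene hydroperoxide, 0.01% BSA; 30 min compound–enzyme preincubation.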

[6] = target: Phospholipid hydroperoxide glutathione peroxidase GPX4 (Homo sapiens) (UniProt P36969); experiment: Primary qHTS Assay for Inhibitors of Recombinant Selenoprotein Glutathione Peroxidase 4 (GPX4) (AID 1845192); details: outcome: dose series up to 50 µM unless noted; note: nearly all actives have a fitted effect of over 65% in size
Chain of Phospholipid hydroperoxide glutathione peroxidase GPX4 (Homo sapiens) (P36969 whole entry, looked up): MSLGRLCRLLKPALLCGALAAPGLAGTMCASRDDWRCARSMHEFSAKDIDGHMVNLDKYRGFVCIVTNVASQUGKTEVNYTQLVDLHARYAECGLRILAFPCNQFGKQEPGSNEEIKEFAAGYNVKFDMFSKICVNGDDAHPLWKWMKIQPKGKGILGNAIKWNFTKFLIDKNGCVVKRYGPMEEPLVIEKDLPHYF
Summary of the method: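 NADPH consumption followed by fluorescence at 340/450 nm, t=0 and after 15 min at room temperature. Reaction started with cumene hydroperoxide (0.5 mM final) after 30 min compound–GPX4 preincubation; final 200 nM GPX4, 100 nM GR, 1 mM GSH, 0.5 mM NADPH.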

[7] = qHTS drug screen for cell cycle checkpoint inhibitors in PARPi-resistant BRCA-mutant ovarian cancer cell lines. (AID 1963452; calls by dose curve); details: PEO1/OlaR viability, CellTiter-Glo luminescence, 96 h, stronger effect = lower value
Summary of the method: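 PEO1, PEO4 and PEO1/OlaR ovarian cancer cells, 600 per well, exposed 96 h at 37C to a dilution series. Viability read by CellTiter-Glo luminescence, normalized to DMSO and empty wells; activity summarized as Z-AUC.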

[8] = target: Calcium and integrin-binding protein 1 (Homo sapiens) (UniProt Q99828); experiment: Primary qHTS for Identification of Calcium Integrin Binding Protein 1 (CIB1) Competitor (AID 1508620);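 note: GST tagged CIB1 binding a fluorescein labelled alphaIIb integrin peptide tracer; top concentration of the series differs between compounds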
Chain of Calcium and integrin-binding protein 1 (Homo sapiens) (Q99828 whole entry, looked up): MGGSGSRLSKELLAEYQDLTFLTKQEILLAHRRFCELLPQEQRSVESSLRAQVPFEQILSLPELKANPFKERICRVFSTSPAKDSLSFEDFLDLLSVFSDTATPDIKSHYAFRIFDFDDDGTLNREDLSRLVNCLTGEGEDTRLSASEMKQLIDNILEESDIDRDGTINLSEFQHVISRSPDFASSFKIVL
Summary of the method: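 CIB1-GST (1 uM final) and compound incubated 15 min at room temperature before adding FITC-alphaIIb peptide tracer (100 nM final). Competition for binding read by fluorescence polarization (ex 480, em 540) after another 15 min at room temperature.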

[9] = target: N-terminal Xaa-Pro-Lys N-methyltransferase 1 (Homo sapiens) (UniProt Q9BV86); experiment: Confirmatory qHTS for Inhibitors of N-terminal methyltransferase 1 (NTMT1): MTaseGlo Assay (AID 1645874); note: potency is the fitted concentration of half-maximal effect; nearly all actives have a fitted effect of over 65% in size
Chain of N-terminal Xaa-Pro-Lys N-methyltransferase 1 (Homo sapiens) (Q9BV86 whole entry, looked up): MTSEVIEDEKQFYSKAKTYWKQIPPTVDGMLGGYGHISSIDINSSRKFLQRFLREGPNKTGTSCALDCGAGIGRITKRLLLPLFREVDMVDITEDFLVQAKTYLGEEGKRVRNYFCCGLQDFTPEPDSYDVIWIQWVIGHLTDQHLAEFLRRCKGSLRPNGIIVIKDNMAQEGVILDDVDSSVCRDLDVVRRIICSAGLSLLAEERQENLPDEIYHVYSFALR
Summary of the method: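 Enzyme mix (125 nM NTMT1, 100 uM SAM) + compound, 15 min RT; + 1 uM SPKRIA, 30 min RT, dark; MTase-Glo reagent 30 min, detection solution 30 min; luminescence. % inhibition vs no-enzyme/DMSO controls, 4-parameter Hill fit.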

[10] = target: Catechol O-methyltransferase (Homo sapiens) (UniProt P21964); experiment: Confirmatory Screen for Target Class Profiling of Small Molecule Inhibitors of Methyltransferases (AID 1745852; calls by dose curve; note: potency is the fitted concentration of half-maximal effect); details: MTase-Glo luminescence, SAH detection, recombinant enzyme; measured here: COMT max response; stronger effect = lower value
Chain of Catechol O-methyltransferase (Homo sapiens) (P21964 whole entry, looked up): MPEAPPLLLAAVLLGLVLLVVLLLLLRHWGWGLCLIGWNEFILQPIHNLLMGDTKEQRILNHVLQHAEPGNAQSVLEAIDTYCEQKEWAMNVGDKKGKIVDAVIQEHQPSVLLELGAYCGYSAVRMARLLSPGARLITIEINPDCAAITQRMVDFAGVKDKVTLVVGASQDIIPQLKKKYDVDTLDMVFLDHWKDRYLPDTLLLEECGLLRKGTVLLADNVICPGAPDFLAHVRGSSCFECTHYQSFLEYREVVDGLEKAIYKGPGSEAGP

[11] = target: Guanidinoacetate N-methyltransferase (Homo sapiens) (UniProt Q14353); experiment: as above; details: activity change, negative = inhibition: at 57.3 µM (top of the series) unless noted
[12] = target: Nicotinamide N-methyltransferase (Homo sapiens) (UniProt P40261); experiment: as above; details: MTase-Glo luminescence, SAH detection, recombinant enzyme; measured here: NNMT max response; stronger effect = lower value
Chain of Nicotinamide N-methyltransferase (Homo sapiens) (P40261 whole entry, looked up): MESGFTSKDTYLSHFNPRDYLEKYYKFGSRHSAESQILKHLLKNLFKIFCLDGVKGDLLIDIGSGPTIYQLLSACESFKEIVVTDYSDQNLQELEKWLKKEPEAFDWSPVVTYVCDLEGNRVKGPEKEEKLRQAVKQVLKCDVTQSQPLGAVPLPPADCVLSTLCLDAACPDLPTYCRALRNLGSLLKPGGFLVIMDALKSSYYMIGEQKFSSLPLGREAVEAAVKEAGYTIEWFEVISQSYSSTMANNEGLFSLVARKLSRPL

[13] = target: Phenylethanolamine N-methyltransferase (Homo sapiens) (UniProt P11086); experiment: as above; details: MTase-Glo luminescence, SAH detection, recombinant enzyme; measured here: PNMT max response; stronger effect = lower value
Chain of Phenylethanolamine N-methyltransferase (Homo sapiens) (P11086 whole entry, looked up): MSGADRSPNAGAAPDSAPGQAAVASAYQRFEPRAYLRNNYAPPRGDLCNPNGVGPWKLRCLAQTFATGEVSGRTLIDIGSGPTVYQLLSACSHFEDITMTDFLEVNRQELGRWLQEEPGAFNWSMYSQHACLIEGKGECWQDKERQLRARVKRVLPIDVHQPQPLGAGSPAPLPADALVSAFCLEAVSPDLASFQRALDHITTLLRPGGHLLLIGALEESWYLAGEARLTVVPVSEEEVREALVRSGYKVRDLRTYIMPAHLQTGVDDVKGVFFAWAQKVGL

[14] = target: Cytochrome P450 3A4 (Homo sapiens) (UniProt P08684); experiment: qHTS Assay for Inhibitors and Substrates of Cytochrome P450 3A4 (AID 884); note: potency is the fitted concentration of half-maximal effect; nearly all actives have a fitted effect of over 50% in size
Chain of Cytochrome P450 3A4 (Homo sapiens) (P08684 whole entry, looked up): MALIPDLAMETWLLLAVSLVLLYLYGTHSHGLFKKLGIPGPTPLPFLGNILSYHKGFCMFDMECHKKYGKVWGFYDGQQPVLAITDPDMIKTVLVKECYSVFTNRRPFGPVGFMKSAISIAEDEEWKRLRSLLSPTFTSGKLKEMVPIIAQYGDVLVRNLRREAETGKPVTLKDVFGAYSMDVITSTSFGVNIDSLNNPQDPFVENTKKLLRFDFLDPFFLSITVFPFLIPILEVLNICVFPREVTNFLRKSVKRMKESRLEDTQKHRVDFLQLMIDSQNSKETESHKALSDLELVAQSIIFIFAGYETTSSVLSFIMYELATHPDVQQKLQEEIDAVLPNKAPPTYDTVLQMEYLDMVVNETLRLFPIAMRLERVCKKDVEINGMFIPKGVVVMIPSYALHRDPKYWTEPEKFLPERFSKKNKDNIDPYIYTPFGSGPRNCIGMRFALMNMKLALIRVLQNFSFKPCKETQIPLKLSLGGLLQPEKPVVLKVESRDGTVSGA
Summary of the method: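 Luminescent readout of luciferin produced by CYP3A4 (20 nM) dealkylation of Luciferin-PPXE, 25 uM (its KM). NADPH-driven reaction ran 60 min at RT after 10 min compound preincubation; data scaled to 57 uM ketoconazole as 100% inhibition.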

[15] = target: Cytochrome P450 3A4 (Homo sapiens) (UniProt P08684); experiment: qHTS Assay for Activators of Cytochrome P450 3A4 (AID 885); note: nearly all actives have a fitted effect of over 65% in size
Summary of the method: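 Activators are scored by enhanced luminescence from CYP3A4 conversion of luciferin-PPXE (25uM, equal to KM) to luciferin, after 60 min at RT with an NADPH-regenerating system.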

[16] = test system: Zika virus NS2B-NS3 protease; experiment: Primary screen GU AMC qHTS for Zika virus inhibitors (AID 1347154); note: nearly all actives have a fitted effect of over 70% in size
Summary of the method: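 Fluorogenic AMC-substrate cleavage by noncovalent NS2B-NS3 protease complex (25 nM, pH 8.0 Tris buffer with Tween 20) followed for 15 minutes at room temperature (~20% conversion). Percent inhibition from ex340/em450 signal change, fitted by 4-parameter Hill equation.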

[17] = Primary qHTS for small molecule stabilizers of the endoplasmic reticulum resident proteome: Secreted ER Calcium Modulated Protein (SERCaMP) assay (AID 1508630)
Summary of the method: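 The SH-SY5Y reporter protocol was run at 3 concentrations up to 38.3 uM (primary) or 11 concentrations (follow-up): 16 h compound, 100 nM thapsigargin for 4 h, then extracellular luciferase luminescence.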

[18] = measured here: PEO1 parental Z-AUC

Q: For O=C(Nc1cc(Oc2cc(F)c(NC(=O)C3(C(=O)Nc4ccc(F)cc4)CC3)cc2F)ccn1)C1CC1, which Potency [1] is on record?
A: 5.17 µM (active)

Q: And the Potency [2]?
A: 18.6 µM (active)

Q: What about the Potency [3] of the same compound?
A: 2.59 µM (active) and inactive

Q: What about the Potency [4] of the same compound?
A: 2.59 µM (active) and inactive

Q: What about the Potency [5] of the same compound?
A: inactive

Q: What about the Potency [6] of the same compound?
A: inactive

Q: And the Z-AUC [7]?
A: -0.419 (inactive)

Q: What about the Z-AUC [7, 18] of the same compound?
A: 0.97

Q: What about the Z-AUC ([7]; measured here: PEO4 Z-AUC) of the same compound?
A: -0.43

Q: With CSC(Cc1ccc(Cl)cc1)C(=O)Nc1ccc(Cl)cc1C(=O)O (stereo not drawn) as the compound, how does the Potency [1] read?
A: inactive

Q: And the Potency [3]?
A: inactive

Q: And the Potency [4]?
A: inactive

Q: And the Potency [5]?
A: inactive

Q: Which results are given for Nc1ncnc2c1nc(Cl)n2C1O[C@H](CO)[C@@H](O)[C@H]1O (stereo partly drawn)?
A: Potency [1]: 2.91 µM (active); Potency [3]: 2.59 µM (active); Potency [4]: 1.84 µM (active)

Q: Which results are given for C[C@@]1(F)[C@H](O)[C@@H](CO)O[C@H]1n1ccc(N)nc1=O?
A: Potency [1]: inactive; Potency [3]: inactive; Potency [4]: inactive

Q: For COc1ccc(CCNCc2ccc(OCc3ccc(Cl)nc3)c(OC)c2)cc1OC, which Potency [1] is on record?
A: inactive

Q: What about the Potency [5] of the same compound?
A: inactive

Q: Which Potency [1] does the source give for CN(Cc1nccs1)c1ncnc2ccc(-c3ccc4c(c3)OCO4)cc12 here?
A: inactive

Q: And the outcome [8]?
A: inactive

Q: What about the Potency [9] of the same compound?
A: 11.5 µM (active)

Q: And the activity [10]?
A: -82.4%

Q: What about the Potency [11] of the same compound?
A: 24.1 µM (active)

Q: And the activity [12]?
A: -71.7%

Q: And the activity [13]?
A: -84.4%

Q: What about the Potency [5] of the same compound?
A: inactive

Q: What does the source list for CCCCCCCCCCCCCCCCOCCCOP(=O)(O)COC(CO)Cn1ccc(N)nc1=O (stereo not drawn)?
A: Potency [1]: 8.2 µM (active); Potency [2]: inactive; Potency [4]: 18.6 µM (active); Potency [5]: inactive; Potency [6]: inactive; Z-AUC [7]: 0.0641 (inactive); Z-AUC [7, 18]: -0.362; Z-AUC ([7]; measured here: PEO4 Z-AUC): -0.397

Q: Which results are given for C=CC(=O)c1ccc2ccccc2c1?
A: Potency [14]: 25.1 µM (active); Potency [15]: inactive; Potency [1]: inactive; Potency [16]: inactive; Potency [17]: inactive; Potency [4]: inactive; Potency [5]: inactive

Q: With CCOC(=O)c1c2c3c(cccc3[nH]c1=O)C(=O)c1ccccc1-2 as the compound, how does the Potency [1] read?
A: inactive

Q: And the Potency [3]?
A: inactive

Q: What about the Potency [4] of the same compound?
A: inactive

Q: And the Potency [5]?
A: inactive

Q: With Clc1cc(Cl)c2c(c1)N=C1CCCCCN1C2 as the compound, how does the Potency [1] read?
A: inactive

Q: What about the Potency [3] of the same compound?
A: inactive

Q: And the Potency [4]?
A: inactive

Q: What about the Potency [5] of the same compound?
A: inactive

Q: Which Potency [1] does the source give for Cc1cc(-c2nc(C(=O)Nc3cn(C4CCOCC4)nc3C(N)=O)co2)ccn1 here?
A: 16.4 µM (active)

Q: And the Potency [3]?
A: 9.2 µM (active)

Q: What about the Potency [4] of the same compound?
A: 16.4 µM (active)

Q: And the Potency [5]?
A: inactive

Q: With BrC1C(Br)C(Br)C(Br)C(Br)C1Br (stereo not drawn) as the compound, how does the Potency [1] read?
A: inactive

Q: And the Potency [3]?
A: inactive

Q: And the Potency [4]?
A: inactive

Q: What about the Potency [5] of the same compound?
A: inactive

Q: Which Potency [1] does the source give for Cn1cc(-c2cc(Oc3cc(F)c(NC(=O)C4(C(=O)Nc5ccccc5)CC4)cc3F)ccn2)cn1 here?
A: 18.4 µM (active)

Q: And the Potency [2]?
A: 29.4 µM (active)

Q: And the Potency [3]?
A: 9.34 µM (active)

Q: What about the Potency [5] of the same compound?
A: inactive

Q: And the Potency [6]?
A: inactive

Q: What about the Z-AUC [7] of the same compound?
A: 0.797 (inactive)

Q: And the Z-AUC [7, 18]?
A: -0.238

Q: What about the Z-AUC ([7]; measured here: PEO4 Z-AUC) of the same compound?
A: 0.178
